Our source for the Potency and outcome values is PubChem BioAssay (Tox21).

Inconclusive results are not listed. Calls of active or inactive are those of the source. Unless noted, the call rests on the fitted dose curve.

Test [1] can be described thus: qHTS assay to identify small molecule antagonists of the sonic hedgehog signaling (Shh) pathway (AID 1259369). Further: nearly all actives have a fitted effect of over 45% in size. Further: potency means the concentration at half of the fitted maximal effect. An outline of the steps:
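Screening used 3T3Gli1-Luc cells at 2,000 per well, compounds delivered in DMSO, and conditioned medium as agonist stimulus; plates incubated 24hr at 37 C and 5% CO2 before a 30min luciferase step.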
For orientation: qHTS replaces the single test concentration by a dilution series.

The target of test [2] is Estrogen receptor beta (Homo sapiens) (UniProt Q92731). The test can be described thus: qHTS assay to identify small molecule agonists of the estrogen receptor beta (ER-beta) signaling pathway (AID 1259377; active means well fitted activation curve with a large enough effect in the signal ratio in the repeat runs, not every such curve was filed as active; the % refers to the signal ratio; further: potency means the concentration at half of the fitted maximal effect). Put shortly:
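qHTS in ER-beta-UAS-bla HEK293T cells: 6 hr settling, then 16 hr compound at 37C, then LiveBLAzer substrate 2 h at RT before fluorescence reading.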

Test [3] can be described thus: qHTS assay to identify small molecule agonists of the estrogen receptor beta (ER-beta) signaling pathway - cell viability counter screen (AID 1259380; active means well fitted curve in the direction sought with a large enough effect in the repeat runs; an effect the other way counts as inactive or inconclusive; further: nearly all actives have a fitted effect of over 30% in size; further: potency means the concentration at half of the fitted maximal effect). An outline of the steps: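 Viability of ER-beta-UAS-bla HEK293T cells was determined by CellTiter-Glo luminescence following 16 hr treatment with test compounds at 37C.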
A short description of test [4]: qHTS assay to identify small molecule antagonists of the estrogen receptor beta (ER-beta) signaling pathway - cell viability counter screen (AID 1259382; active means well fitted curve in the direction sought with a large enough effect in the repeat runs; an effect the other way counts as inactive or inconclusive; further: series mostly up to about 92 µM; nearly all actives have a fitted effect of over 55% in size). Put shortly:
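Tox21 10K library tested in qHTS format on ER-beta-bla HEK293T cells stimulated with 1nM E2; 16 hr treatment at 37C. Same-well CellTiter-Glo luminescence served as the cell viability measure.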

Test [5] is described as follows: qHTS assay to identify small molecule agonists of the estrogen receptor alpha (ER-alpha) signaling pathway in the presence of an antagonist - cell viability counter screen (AID 1259386; active means well fitted curve in the direction sought with a large enough effect in the repeat runs; an effect the other way counts as inactive or inconclusive;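 further: cells exposed to compounds for 22 h at 37 °C before the viability read; nearly all actives have a fitted effect of over 30% in size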; further: potency means the concentration at half of the fitted maximal effect). Put shortly: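 Fluorescent CellTiter-Fluor viability signal from VM7Luc4E2 cells, with the reagent added during the final hour of a 22hr compound exposure at 37C in the presence of 10.0nM ICI-182,780.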

Test [6] has as its target Progesterone receptor (Homo sapiens) (UniProt P06401). The test can be described thus: qHTS assay to identify small molecule agonists of the progesterone receptor (PR) signaling pathway (AID 1346784). Further: nearly all actives have a fitted effect of over 30% in size. An outline of the steps: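 Fluorescence from LiveBLAzer B/G FRET substrate cleavage (2 hr, RT) reported PR activation in PR-UAS-bla HEK 293T cells treated 16 hr at 37C/5% CO2 with compounds; medium contained 2% charcoal-stripped FBS.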

The target is the same in test [7]. Put plainly: qHTS assay to identify small molecule antagonists of the progesterone receptor (PR) signaling pathway (AID 1346795; active means well fitted inhibition curve with a large enough effect in the signal ratio in the repeat runs, not every such curve was filed as active; the % refers to the signal ratio). Put shortly:
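Fluorescence intensity measured 2 hr after adding beta-lactamase FRET substrate to PR-UAS-bla HEK293T cells that had been co-treated 16 hr with compound and 1 nM R5020 (final concentration) in 2% charcoal-stripped FBS.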

The nature of test [8]: qHTS assay to identify small molecule antagonists of the TGF-beta/Smad signaling pathway - cell viability counter screen (AID 1346824; active means well fitted curve in the direction sought with a large enough effect in the repeat runs; an effect the other way counts as inactive or inconclusive; further: nearly all actives have a fitted effect of over 50% in size). Put shortly:
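SBE-bla HEK 293T cells were plated overnight at 37 C, then given compounds in DMSO plus TGF-beta1 (added as 0.25 ng/mL solution) for 5 hr. After the bla read, CellTiter-Glo was added to the same wells and luminescence read after 30 min at room temperature.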

Test [9] is described as follows: qHTS assay to identify small molecule agonists of the TGF-beta/Smad signaling pathway - cell viability counter screen (AID 1346829; active means well fitted curve in the direction sought with a large enough effect in the repeat runs; an effect the other way counts as inactive or inconclusive; further: top concentration of the series differs between compounds; nearly all actives have a fitted effect of over 45% in size). Put shortly:
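SBE-bla HEK 293T cells plated overnight, compound exposure 5 hr at 37 C. Viability read in the same wells by CellTiter-Glo luminescence after 30 min at room temperature, following the beta-lactamase read.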

Test [10] can be described thus: qHTS assay to identify small molecule agonists of the TGF-beta/Smad signaling pathway (AID 1346859; active means well fitted activation curve with a large enough effect in the signal ratio in the repeat runs, not every such curve was filed as active; the % refers to the signal ratio; further: series mostly up to about 77 µM). Put shortly:
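After overnight seeding, SBE-bla HEK 293T cells are dosed with compounds in DMSO and kept 5 hr at 37 C, 5% CO2. LiveBLAzer-type FRET substrate is then applied for 2 hr at room temperature.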

Test [11] has as its target Androgen receptor (Homo sapiens) (UniProt P10275). Put plainly: qHTS assay to identify small molecule agonists of the androgen receptor (AR) signaling pathway in the presence of an antagonist (AID 1259381). Further: nearly all actives have a fitted effect of over 15% in size. Put shortly: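 Here, 15-concentration compound series were pin-transferred onto MDA-kb2 MMTV-luciferase cells already dosed with nilutamide (3.0uM final). After 16hr at 37C, ONE-Glo was added and luminescence read 30min later at room temperature.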

Test [12] addresses Estrogen receptor (Homo sapiens) (UniProt P03372). Put plainly: qHTS assay to identify small molecule agonists of the estrogen receptor alpha (ER-alpha) signaling pathway in the presence of an antagonist (AID 1259383). Further: top concentration of the series differs between compounds; nearly all actives have a fitted effect of over 15% in size. An outline of the steps:
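In VM7Luc4E2 cells, 4,000 per well, compounds at 15 concentrations were co-incubated 22hr at 37C with 10.0nM final ICI-182,780. Luminescence from the stably transfected 4×ERE-luciferase reporter was recorded 30min after ONE-Glo addition.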

The nature of test [13]: qHTS assay to identify small molecule agonists or antagonists of the thyroid stimulating hormone receptor (TSHR) signaling pathway - wild type cell line counter screen (AID 1259384). Put shortly:
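Wild-type HEK293 cells were plated 18 h at 37 C/5% CO2, pin-dosed with compound plus Ro20-1724 medium, held 30 min at room temperature, then given cAMP-d2 and anti-cAMP-cryptate; fluorescence was read after 1 h. Fifteen concentrations, triplicate.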

Test [14] is described as follows: qHTS assay to identify small molecule agonists of the progesterone receptor (PR) signaling pathway - cell viability counter screen (AID 1346799). Further: nearly all actives have a fitted effect of over 45% in size. Further: potency means the concentration at half of the fitted maximal effect. Put shortly:
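In parallel with the beta-lactamase readout, cytotoxicity toward PR-UAS-bla HEK293T cells was measured by CellTiter-Glo luminescence following 16 hr compound incubation in 2% charcoal-stripped FBS medium.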

The target of test [15] is Thyrotropin-releasing hormone receptor (Homo sapiens) (UniProt P34981). Put plainly: qHTS assay to identify small molecule antagonists of the thyrotropin-releasing hormone receptor (TRHR) signaling pathway (AID 1346877; active means well fitted inhibition curve with a large enough effect in the repeat runs, not every such curve was filed as active; further: series mostly up to about 51 µM). An outline of the steps:
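In this cell-based calcium flux format, HEK293 cells expressing TRHR received test compound for 5 min before the agonist TRH (1 nM final). Dye loading lasted 2 h at 37 °C.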

For test [16] the target is unchanged. The test can be described thus: qHTS assay to identify small molecule agonists of the thyrotropin-releasing hormone receptor (TRHR) signaling pathway (AID 1346891). Further: series mostly up to about 58 µM. Put shortly:
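Compounds were tested as agonists at 15 concentrations, in triplicate, on TRHR-Hek293 cells; calcium-sensitive dye fluorescence was recorded for 3 min following addition.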

Test [17] in a line: qHTS assay to identify small molecule agonists of the androgen receptor (AR) signaling pathway in the presence of an antagonist - cell viability counter screen (AID 1259379; active means well fitted curve in the direction sought with a large enough effect in the repeat runs; an effect the other way counts as inactive or inconclusive;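 further: MDA-kb2 human breast cancer cells carrying an MMTV luciferase reporter; series mostly up to about 92 µM; nearly all actives have a fitted effect of over 25% in size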). Put shortly:
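In MDA-kb2 cells (human breast carcinoma, MMTV-luciferase), compounds at 15 concentrations plus 3.0uM nilutamide; 16 hr, 37C, 0% CO2; CellTiter-Fluor fluorescence read for viability.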

The target of test [18] is Thyrotropin receptor (Homo sapiens) (UniProt P16473). The test can be described thus: qHTS assay to identify small molecule antagonists of the thyroid stimulating hormone receptor (TSHR) signaling pathway (AID 1259385). Further: nearly all actives have a fitted effect of over 20% in size. An outline of the steps: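 TSHR-HEK293 cells were plated and held 18 h at 37C/5% CO2, then given compound plus Ro20-1724 and stimulated with TSH at 1.5 ng/mL final. After 30 min at room temperature, cAMP was detected with cAMP-d2/anti-cAMP-cryptate (1 h) by fluorescence.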

Test [19] is described as follows: qHTS assay to identify small molecule antagonists of the progesterone receptor (PR) signaling pathway - cell viability counter screen (AID 1346798; active means well fitted curve in the direction sought with a large enough effect in the repeat runs; an effect the other way counts as inactive or inconclusive; further: series mostly up to about 92 µM; nearly all actives have a fitted effect of over 50% in size). Put shortly:
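CellTiter-Glo luminescence; PR-UAS-bla HEK293T, 3,000 cells/well; compound + R5020, 16 hr, 37C/5% CO2; 30 min RT before read.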

For test [20], the target named is Estrogen receptor beta (Homo sapiens) (UniProt Q92731). Put plainly: qHTS assay to identify small molecule antagonists of the estrogen receptor beta (ER-beta) signaling pathway (AID 1259378; active means well fitted inhibition curve with a large enough effect in the signal ratio in the repeat runs, not every such curve was filed as active; the % refers to the signal ratio). An outline of the steps:
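ER-beta-UAS-bla HEK293T (GripTite) cells in 2% charcoal-stripped FBS medium were preincubated 6 hr at 37C, dosed with compound, then stimulated with 1 nM E2 (final) for 16 hr; beta-lactamase reporter read by B/G FRET fluorescence after 2 hr substrate loading.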

Thyrotropin receptor (Homo sapiens), sequence (P16473 whole entry, looked up): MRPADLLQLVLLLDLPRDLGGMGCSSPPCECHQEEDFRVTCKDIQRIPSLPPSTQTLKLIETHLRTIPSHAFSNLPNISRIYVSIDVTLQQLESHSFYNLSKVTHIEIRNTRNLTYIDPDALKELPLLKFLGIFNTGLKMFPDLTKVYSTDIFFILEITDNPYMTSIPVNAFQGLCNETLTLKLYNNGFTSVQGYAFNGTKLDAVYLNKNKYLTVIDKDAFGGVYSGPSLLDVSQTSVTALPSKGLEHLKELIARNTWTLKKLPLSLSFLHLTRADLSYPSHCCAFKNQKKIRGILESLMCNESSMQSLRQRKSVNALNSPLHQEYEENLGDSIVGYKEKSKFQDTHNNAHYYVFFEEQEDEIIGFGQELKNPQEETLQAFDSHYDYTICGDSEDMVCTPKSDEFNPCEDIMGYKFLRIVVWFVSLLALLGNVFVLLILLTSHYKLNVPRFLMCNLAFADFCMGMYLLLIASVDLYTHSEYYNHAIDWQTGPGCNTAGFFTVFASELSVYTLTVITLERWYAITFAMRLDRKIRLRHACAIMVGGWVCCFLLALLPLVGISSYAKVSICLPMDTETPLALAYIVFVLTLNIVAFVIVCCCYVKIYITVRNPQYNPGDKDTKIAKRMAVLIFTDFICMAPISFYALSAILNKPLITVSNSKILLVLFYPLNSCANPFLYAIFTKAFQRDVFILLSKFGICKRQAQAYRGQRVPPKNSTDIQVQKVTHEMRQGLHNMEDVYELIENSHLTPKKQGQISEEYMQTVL
Androgen receptor (Homo sapiens), sequence (P10275 whole entry, looked up): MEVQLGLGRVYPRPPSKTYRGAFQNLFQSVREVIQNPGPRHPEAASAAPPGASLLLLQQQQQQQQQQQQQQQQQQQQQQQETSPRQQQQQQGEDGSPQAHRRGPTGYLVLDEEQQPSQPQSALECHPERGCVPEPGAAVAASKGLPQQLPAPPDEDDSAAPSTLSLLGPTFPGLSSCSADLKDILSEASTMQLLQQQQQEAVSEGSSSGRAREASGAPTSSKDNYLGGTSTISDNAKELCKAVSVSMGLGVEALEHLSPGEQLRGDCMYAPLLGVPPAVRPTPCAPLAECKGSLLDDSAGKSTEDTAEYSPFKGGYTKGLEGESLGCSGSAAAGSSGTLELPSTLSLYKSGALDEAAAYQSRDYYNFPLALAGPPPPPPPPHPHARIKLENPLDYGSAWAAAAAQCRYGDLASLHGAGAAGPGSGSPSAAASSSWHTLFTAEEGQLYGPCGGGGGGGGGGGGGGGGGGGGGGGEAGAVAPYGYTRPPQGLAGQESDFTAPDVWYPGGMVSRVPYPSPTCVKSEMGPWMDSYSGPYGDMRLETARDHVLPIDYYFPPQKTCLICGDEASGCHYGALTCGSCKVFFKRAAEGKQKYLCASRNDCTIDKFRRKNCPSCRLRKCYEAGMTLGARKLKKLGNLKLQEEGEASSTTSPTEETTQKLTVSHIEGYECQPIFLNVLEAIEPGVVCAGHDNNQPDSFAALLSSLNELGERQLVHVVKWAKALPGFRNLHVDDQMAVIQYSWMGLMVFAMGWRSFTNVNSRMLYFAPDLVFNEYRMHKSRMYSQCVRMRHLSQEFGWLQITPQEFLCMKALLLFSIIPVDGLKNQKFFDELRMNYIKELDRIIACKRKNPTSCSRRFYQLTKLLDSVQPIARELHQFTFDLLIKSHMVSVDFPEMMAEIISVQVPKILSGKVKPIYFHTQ
Progesterone receptor (Homo sapiens), sequence (P06401 whole entry, looked up): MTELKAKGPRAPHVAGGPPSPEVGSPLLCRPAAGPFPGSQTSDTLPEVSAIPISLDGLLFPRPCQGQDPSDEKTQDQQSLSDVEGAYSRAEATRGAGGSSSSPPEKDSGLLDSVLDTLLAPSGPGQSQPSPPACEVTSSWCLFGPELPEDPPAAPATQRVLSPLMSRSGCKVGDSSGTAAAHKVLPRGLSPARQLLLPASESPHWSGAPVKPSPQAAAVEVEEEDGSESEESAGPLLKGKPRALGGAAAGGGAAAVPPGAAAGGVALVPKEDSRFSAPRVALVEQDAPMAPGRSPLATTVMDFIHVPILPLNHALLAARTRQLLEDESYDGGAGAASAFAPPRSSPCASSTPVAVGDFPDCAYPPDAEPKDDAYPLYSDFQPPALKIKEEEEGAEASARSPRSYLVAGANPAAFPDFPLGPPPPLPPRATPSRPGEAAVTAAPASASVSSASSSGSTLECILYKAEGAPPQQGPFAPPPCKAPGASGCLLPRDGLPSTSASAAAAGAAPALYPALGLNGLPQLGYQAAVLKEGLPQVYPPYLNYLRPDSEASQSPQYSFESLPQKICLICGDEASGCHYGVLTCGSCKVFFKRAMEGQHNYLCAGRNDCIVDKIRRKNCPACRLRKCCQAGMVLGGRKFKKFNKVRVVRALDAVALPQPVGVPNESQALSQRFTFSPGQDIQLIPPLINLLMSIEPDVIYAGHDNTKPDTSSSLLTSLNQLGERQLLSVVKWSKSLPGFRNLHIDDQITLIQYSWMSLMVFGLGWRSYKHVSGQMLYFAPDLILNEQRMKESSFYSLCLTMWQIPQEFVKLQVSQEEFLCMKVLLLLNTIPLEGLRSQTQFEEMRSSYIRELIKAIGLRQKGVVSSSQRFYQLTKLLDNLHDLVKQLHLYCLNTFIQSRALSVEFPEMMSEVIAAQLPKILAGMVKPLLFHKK
Estrogen receptor beta (Homo sapiens), sequence (Q92731 whole entry, looked up): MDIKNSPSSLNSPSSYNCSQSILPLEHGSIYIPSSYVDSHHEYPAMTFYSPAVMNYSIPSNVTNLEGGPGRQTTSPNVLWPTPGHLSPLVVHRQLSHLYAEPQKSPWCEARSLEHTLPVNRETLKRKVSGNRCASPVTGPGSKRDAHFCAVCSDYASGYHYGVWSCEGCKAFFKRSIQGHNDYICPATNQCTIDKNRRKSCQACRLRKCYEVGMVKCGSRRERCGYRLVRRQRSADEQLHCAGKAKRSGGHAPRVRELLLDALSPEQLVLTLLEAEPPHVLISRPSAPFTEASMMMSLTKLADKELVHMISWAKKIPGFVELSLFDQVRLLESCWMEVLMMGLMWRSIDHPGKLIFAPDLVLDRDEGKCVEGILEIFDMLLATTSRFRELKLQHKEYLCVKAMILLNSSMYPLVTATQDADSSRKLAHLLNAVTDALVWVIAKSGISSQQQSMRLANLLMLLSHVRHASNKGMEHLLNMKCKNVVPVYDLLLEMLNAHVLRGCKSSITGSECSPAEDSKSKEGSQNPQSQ
Thyrotropin-releasing hormone receptor (Homo sapiens), sequence (P34981 whole entry, looked up): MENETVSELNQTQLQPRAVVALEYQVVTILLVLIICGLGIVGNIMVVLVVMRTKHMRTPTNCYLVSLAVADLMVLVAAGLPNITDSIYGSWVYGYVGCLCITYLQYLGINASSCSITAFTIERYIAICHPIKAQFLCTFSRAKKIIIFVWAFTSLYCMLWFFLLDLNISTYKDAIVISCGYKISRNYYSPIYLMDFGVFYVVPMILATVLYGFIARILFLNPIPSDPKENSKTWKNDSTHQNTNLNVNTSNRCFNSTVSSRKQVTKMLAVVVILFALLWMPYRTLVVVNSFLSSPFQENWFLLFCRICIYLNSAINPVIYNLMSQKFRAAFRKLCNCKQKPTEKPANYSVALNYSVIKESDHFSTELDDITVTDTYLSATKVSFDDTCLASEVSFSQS
Estrogen receptor (Homo sapiens), sequence (P03372 whole entry, looked up): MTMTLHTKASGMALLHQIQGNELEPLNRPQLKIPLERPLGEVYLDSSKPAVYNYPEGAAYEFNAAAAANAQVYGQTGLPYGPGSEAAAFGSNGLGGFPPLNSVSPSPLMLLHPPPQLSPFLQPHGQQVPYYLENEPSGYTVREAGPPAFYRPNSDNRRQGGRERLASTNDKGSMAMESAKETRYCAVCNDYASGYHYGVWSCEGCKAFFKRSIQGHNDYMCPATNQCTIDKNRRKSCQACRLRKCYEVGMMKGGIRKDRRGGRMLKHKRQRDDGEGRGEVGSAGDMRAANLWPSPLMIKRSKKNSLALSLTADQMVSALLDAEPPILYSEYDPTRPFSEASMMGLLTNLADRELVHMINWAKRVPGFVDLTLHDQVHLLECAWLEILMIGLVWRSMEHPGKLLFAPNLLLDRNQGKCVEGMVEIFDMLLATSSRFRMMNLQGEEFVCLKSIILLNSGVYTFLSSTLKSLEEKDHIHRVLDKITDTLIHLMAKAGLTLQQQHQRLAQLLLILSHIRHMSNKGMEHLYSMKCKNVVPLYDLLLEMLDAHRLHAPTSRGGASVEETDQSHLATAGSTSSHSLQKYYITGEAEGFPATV

Consider `O=C1c2ccccc2C(=O)c2cc(O)ccc21`, for which the Potency entry in test [1], in [3], in test [6] and in [7] was “inactive” in each case. Besides, the Potency in test [2] was 5.45 µM (active); in test [5], 27.3 µM (active). The compound was called inactive in test [4], in [8], in test [9] and in test [10].

Consider `CCN(Cc1ccccc1)c1ccccc1`, for which the Potency is 48 µM (active) in test [1] and 67.8 µM (active) in [14]. For the same compound, the Potency result in test [2], in test [11], in test [5], in [7] and in [16] was “inactive” throughout. The call in [4], in test [12], in test [13], in test [8], in test [9] and in [10] was inactive. The call in test [15] was inactive.

Regarding `Cc1nc2ccc(CN(C)c3ccc(C(=O)N[C@@H](CCC(=O)O)C(=O)O)s3)cc2c(=O)[nH]1`, the Potency result in test [1], in test [17], in test [11], in [5], in test [6] and in [7] was “inactive” throughout. For the same compound, the Potency result in test [19], in [14] and in [16] was “inactive” each time. Besides, in [3], the Potency was 0.15 µM (active). Besides, the call in test [13], in test [18], in test [8], in [9], in test [10] and in [15] was inactive.

Take `CO[C@@]1(NC(=O)CSC[C@@H](N)C(=O)O)C(=O)N2C(C(=O)O)=C(CSc3nnnn3C)CS[C@@H]21`: the Potency entry in test [1], in [17], in test [3], in test [11], in [5] and in test [6] was “inactive” throughout. Also, the Potency result in [7], in [19], in test [14] and in [16] was “inactive” in each case. For the same compound, the result in test [12], in [13], in [18], in test [8], in test [9] and in [10] was inactive. Further, in [15], the outcome was inactive.

For `O=C(c1ccccc1)C1(O)CCCCC1`, the Potency result in [1], in test [2], in test [20], in test [3], in [5] and in [19] was “inactive” in each case. Further, the Potency result in [14] and in test [16] was “inactive” throughout. The compound was called inactive in test [4], in test [13], in test [18], in test [8], in [9] and in test [10]. The compound was called inactive in test [15].

For the compound `CC(C)NNC(=O)c1ccncc1`, the Potency entry in test [1], in test [17], in [3], in test [11], in test [5] and in test [7] was “inactive” throughout. Moreover, the Potency entry in [19] and in test [14] was “inactive” each time. Moreover, the call in test [4], in test [13], in [18], in test [8] and in [10] was inactive.

Consider `CC(=O)c1cnccn1`, for which the Potency entry in [1], in test [17], in test [3], in test [5], in test [6] and in test [7] was “inactive” throughout. In addition, the Potency result in test [19], in [14] and in [16] was “inactive” in each case. The call in test [4], in test [12], in test [13], in [18], in test [8] and in test [9] was inactive. In addition, the outcome in test [10] and in test [15] was inactive.

Regarding `CCN(C=O)CC`, the Potency entry in test [1], in [2], in test [20], in [5] and in [16] was “inactive” in each case. The outcome in test [4], in [13], in [18], in test [8], in test [10] and in test [15] was inactive. For the same compound, in test [14], the Potency was 49.8 µM (active).

`C1CCC2(CCCCO2)OC1`: the Potency entry in [1], in test [2], in test [17], in [3], in test [5] and in test [6] was “inactive” throughout. Besides, the Potency result in [7], in test [19], in test [14] and in [16] was “inactive” each time. In addition, the compound was classed as inactive in test [4], in test [12], in test [13], in [18], in test [8] and in test [9]. The outcome in test [10] and in test [15] was inactive.
